Bioassay records: PubChem, several laboratories
BAP1 inh: blocks human BAP1 ubiquitin-AMC hydrolysis | Q92560 | 72,000 tested, 0.48% active | recombinant BAP1, Ub-AMC hydrolysis fluorescence kinetic; hits give low values | calls only at 20 µM;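 active = activity remaining at or below 50% of control, provided the compound also passes the data quality filters; inactive = the rest, including low values that fail the filters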;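 also: 100% = DMSO wells rate and 0% = substrate alone blank rate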
Target sequence (Q92560 whole entry, looked up): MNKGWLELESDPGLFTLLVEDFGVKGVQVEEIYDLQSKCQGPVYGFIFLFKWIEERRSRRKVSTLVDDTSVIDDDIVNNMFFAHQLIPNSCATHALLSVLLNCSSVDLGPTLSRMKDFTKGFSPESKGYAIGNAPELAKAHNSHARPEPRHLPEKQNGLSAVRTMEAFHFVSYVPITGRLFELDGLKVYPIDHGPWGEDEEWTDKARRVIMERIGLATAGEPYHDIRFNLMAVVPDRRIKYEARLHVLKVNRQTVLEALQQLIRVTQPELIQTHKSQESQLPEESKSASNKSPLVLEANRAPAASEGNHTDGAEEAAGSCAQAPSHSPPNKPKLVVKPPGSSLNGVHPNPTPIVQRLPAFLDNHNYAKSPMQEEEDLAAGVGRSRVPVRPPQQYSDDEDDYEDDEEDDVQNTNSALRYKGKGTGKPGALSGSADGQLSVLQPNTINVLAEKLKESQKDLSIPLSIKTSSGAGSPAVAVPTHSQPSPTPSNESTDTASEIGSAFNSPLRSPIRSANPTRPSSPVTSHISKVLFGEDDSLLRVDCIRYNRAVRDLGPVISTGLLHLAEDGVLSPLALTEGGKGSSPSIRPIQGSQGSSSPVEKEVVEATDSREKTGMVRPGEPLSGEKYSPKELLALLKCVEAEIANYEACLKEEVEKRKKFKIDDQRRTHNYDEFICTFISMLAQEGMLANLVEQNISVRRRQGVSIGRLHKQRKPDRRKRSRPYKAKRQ
PLAP act: activators of human placental alkaline phosphatase; P05187; purified PLAP enzyme, luminescent substrate read-out; hits give high values; activation fold at 20 µM; 96,000 tested, 1.2% active; in the data active = activation fold above about 2
sEH act: soluble epoxide hydrolase (human) activation. P34913. purified human sEH enzymatic activity, activator screen. 91,000 tested, 0.04% active. activation, % at 2 µM; in the data active = activation above about 37%
sEH inhibitor: inhibitors of human soluble epoxide hydrolase | P34913 | recombinant human sEH enzymatic activity assay | inhibition, % at 2 µM | 91,000 tested, 0.34% active; in the data active = inhibition above about 80%
Numbers without * were called inactive; i = inactive; . = no result shown; + = active, no number. Most compounds without a hit are left out; they make up all but 1.5% or so of the library.

SMILES	BAP1 inh	PLAP act	sEH act	sEH inhibitor
COc1ccc(OC)c(/C=N/NC(=O)c2csc3ccccc23)c1	.	0.9	-84	84*
COc1ccc(C(=O)Nc2ccc(S(=O)(=O)N3CCc4ccccc43)cc2)cc1	.	.	-48	49
Cc1ccc(NS(=O)(=O)c2cc(C(=O)Nc3ccc([N+](=O)[O-])cc3)ccc2C)cc1	i	.	.	.
CCCCCC(=O)Nc1nc2ccccc2[nH]1	.	.	-7	4
CC(Nc1cc(N2CCN(C)CC2)ccc1[N+](=O)[O-])C12CC3CC(CC(C3)C1)C2 (stereo unspecified)	i	.	.	.
O=C(CSc1nnc(Cc2ccccc2)n1-c1ccccc1)NNC(=O)Cc1ccccc1	.	2.5*	24	-20
COc1cccc(C(O)c2nc3ccccc3n2C(C)C)c1 (stereo unspecified)	.	2.4*	13	-11
Cc1[nH]n(-c2ccc([N+](=O)[O-])cc2)c(=O)c1C=NCCN1CCN(C(=O)c2ccccc2)CC1	.	2*	6	-7
Cc1nc(-c2ccccc2)sc1C(=O)Nc1ccc(-c2cn3ccccc3n2)cc1	i	.	.	.
Cc1ccccc1NC(=S)NNc1ncc(C(F)(F)F)cc1Cl	.	1.6	3	-2
O=C(COC(=O)c1ccc(S(=O)(=O)NCc2ccco2)cc1)NC1CCCCCC1	.	1.3	-90	90*
COc1cccc(CNC(=O)CSCc2cnn(-c3ccccc3)c2-n2cccc2)c1OC	.	2.6*	-69	69
Cc1ccccc1COc1ccc(/C(O)=C2/C(=O)C(=O)N(CCCn3ccnc3)C2c2ccco2)cc1 (stereo unspecified)	i	2.6*	.	.
Cn1c(SCc2nc3ccccc3[nH]2)nnc1-c1cccs1	i	1.6	-15	16
CCOC(=O)N1CCN(C(=O)Nc2ccc(Cl)cc2)CC1	i	0.8	-46	47
O=C(COc1ccccc1Cl)NNC(=O)C1CCCO1 (stereo unspecified)	.	2*	8	-5
COc1cccc(NC(=S)NNC(=O)C(C)n2nc(C)c([N+](=O)[O-])c2C)c1 (stereo unspecified)	.	2.1*	-4	6
CCCN(CCC)S(=O)(=O)c1ccc(C(=O)Nc2nnc(-c3cccc(OC)c3)o2)cc1	i	.	.	.
CCOC(=O)c1ccc(N2C(=O)c3n[nH]c(C)c3C2c2cccnc2)cc1 (stereo unspecified)	i	2.3*	8	-8
CCCCCn1c(CN2CCN(c3cccc(Cl)c3)CC2)nc2c1c(=O)n(C)c(=O)n2C	i	1.4	8	-11
Cc1cccc(C)c1NC(=S)NNc1ncc(C(F)(F)F)cc1Cl	.	2.1*	-8	8
Cc1cc(C)n2c(SC/C(O)=C(\C#N)c3nc4ccccc4[nH]3)nnc2n1	.	2*	-4	2
COC(=O)C1=C(C)NC2=C(C(=O)CCC2)C1c1cccc([N+](=O)[O-])c1 (stereo unspecified)	i	.	.	.
C1=C(c2ccccc2)CCN(c2ncnc3nc[nH]c23)C1	i	2*	.	.
C/C(=N/OC(=O)c1c(F)cccc1F)c1nccs1	.	0.9	39*	-40
SMILES	BAP1 inh	PLAP act	sEH act	sEH inhibitor
COc1ccc(C(=O)COC(=O)c2ccc(N3C(=O)C4CC=CC(C)C4C3=O)cc2)cc1 (stereo unspecified)	i	.	.	.
C/C(=N\Nc1cc(Cl)nc(C)n1)c1ccc(C)cc1	.	.	52*	-48
COc1ccccc1C1NC(=O)NC(C)=C1C(=O)OCCC(C)C (stereo unspecified)	i	.	.	.
Cc1cc(C)nc(Nc2nc3ccccc3[nH]2)n1	i	1.3	8	-8
O=C(NCc1ccc2c(c1)OCO2)C1CCN(c2ccc(S(=O)(=O)N3CCCC3)cc2)CC1	.	1.5	-86	86*
CCOCCCNC(=S)NNC(=O)CCn1nc(C)c(Br)c1C	.	2.9*	4	-2
O=C(c1ccc(Cl)cc1)c1coc2ccccc2c1=O	i	.	.	.
COc1ccc(N/C(N)=N/c2nc(CSc3ccc(Cl)cc3)cc(=O)[nH]2)cc1	.	2*	12	-12
COc1ccc2oc(=Nc3ccc(C)cc3)c(C(=O)NC(C)=O)cc2c1	i	.	.	.
CC(C)c1ccc(OC(=O)CN2C(=O)c3ccccc3C2=O)cc1	i	.	.	.
COc1ccc(-c2csc(NC(=O)c3cccnc3)n2)cc1Br	i	.	.	.
O=C1c2ccc(Oc3cccc([N+](=O)[O-])c3)cc2C(=O)N1c1cccc(Cl)c1	i	.	.	.
CCc1c(C(=O)NCc2ccccc2Cl)[nH]c(C)c1C(C)=O	i	0.8	.	.
Cn1c(-n2c(CN3C(=O)c4ccccc4C3=O)nc3ccccc3c2=O)nc2ccccc21	i	.	.	.
CNC(=S)NNC(=O)CCn1nc(C)c(Br)c1C	.	2.1*	-6	7
CSc1ncc(Cl)c(C(=O)Nc2nnc(SC/C=C/c3ccccc3)s2)n1	.	2.3*	-1	-1
CCC1Oc2ccc(C)cc2N(CC(=O)NCC2COc3ccccc3O2)C1=O (stereo unspecified)	.	1.5	-10	11
Cc1cc(C(F)(F)F)nn1CC(=O)NNC(=S)Nc1ccc(F)cc1	.	2.8*	-13	14
COc1cc2c(C(=O)Nc3ccc4c(c3)OCO4)cn(CC(C)C)c(=O)c2cc1OC	.	2.4*	-7	6
O=C(/C=C/c1ccccc1)NNC(=O)c1cccnc1	.	2*	7	-4
CC(C)c1ccc(-c2cc(C(=O)N3N=C(C(F)F)CC3(O)C(F)F)c3ccccc3n2)cc1 (stereo unspecified)	.	2.1*	-3	5
COc1ccc2nc(NCCCNC(=O)c3cc(OC)c(OC)c(OC)c3)c(C#N)cc2c1	i	2.4*	8	-10
Cc1[nH]nc2c1C(c1ccccn1)N(c1ccc(Br)cc1)C2=O (stereo unspecified)	i	1.6	4	-6
COC(=O)[C@H](CCSC)NC(=O)Nc1ccc(C)cc1C	i	2.7*	11	-10
CCOC(=O)c1nnc(-c2ccccc2)nc1NCc1ccccc1	.	1.2	-5	7
SMILES	BAP1 inh	PLAP act	sEH act	sEH inhibitor
Cc1cc(O)c2c(C)cc(=O)oc2c1	i	.	.	.
O=C(c1ccccc1)c1nc[nH]c1C(=O)Nc1ccccn1	i	2.2*	-16	13
COc1ccccc1NS(=O)(=O)c1ccc(O)cc1	.	0.8	-1	0
COc1ccccc1NC(=O)N(CCN(C)C)Cc1cc2cc(C)ccc2[nH]c1=O	i	2*	2	-4
CCOC(=O)c1c(C)[nH]c(C(=O)OC/C(O)=C(\C#N)c2nc3ccccc3[nH]2)c1C	i	2.1*	-3	6
O=C(COc1ccc(-c2ccccc2)cc1)Nc1nccs1	i	.	.	.
O=C(N/N=C/C=C/c1ccccc1)c1n[nH]c2c1CCC2	.	2.4*	18	-16
CS(=O)(=O)N(CC(=O)N1CCc2ccccc2C1)Cc1ccccc1	.	2.2*	-20	18
CC1CCc2c(sc3nc(CN4CCOCC4)nc(NS(=O)(=O)c4cccc([N+](=O)[O-])c4)c23)C1 (stereo unspecified)	.	2.1*	5	-4
Cc1ccc(S(=O)(=O)Oc2ccc(C(c3c(C)[nH][nH]c3=O)c3c(C)[nH][nH]c3=O)cc2)cc1	.	.	-4	4
O=C(NNC(=O)C1CCCCC1)c1cnccn1	.	2*	4	-3
